Legend:
[1] = target: Sphingosine kinase 1 (Homo sapiens) (UniProt Q9NYA1); settings: at 1 µM;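 note: mean SPHK1 inhibition value reported from the GSK PKIS kinase panel screen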
[2] = target: T1, Sphingosine kinase 2 (Homo sapiens) (UniProt Q9NRA0); settings: at 0.1 µM
T1 sequence (whole entry): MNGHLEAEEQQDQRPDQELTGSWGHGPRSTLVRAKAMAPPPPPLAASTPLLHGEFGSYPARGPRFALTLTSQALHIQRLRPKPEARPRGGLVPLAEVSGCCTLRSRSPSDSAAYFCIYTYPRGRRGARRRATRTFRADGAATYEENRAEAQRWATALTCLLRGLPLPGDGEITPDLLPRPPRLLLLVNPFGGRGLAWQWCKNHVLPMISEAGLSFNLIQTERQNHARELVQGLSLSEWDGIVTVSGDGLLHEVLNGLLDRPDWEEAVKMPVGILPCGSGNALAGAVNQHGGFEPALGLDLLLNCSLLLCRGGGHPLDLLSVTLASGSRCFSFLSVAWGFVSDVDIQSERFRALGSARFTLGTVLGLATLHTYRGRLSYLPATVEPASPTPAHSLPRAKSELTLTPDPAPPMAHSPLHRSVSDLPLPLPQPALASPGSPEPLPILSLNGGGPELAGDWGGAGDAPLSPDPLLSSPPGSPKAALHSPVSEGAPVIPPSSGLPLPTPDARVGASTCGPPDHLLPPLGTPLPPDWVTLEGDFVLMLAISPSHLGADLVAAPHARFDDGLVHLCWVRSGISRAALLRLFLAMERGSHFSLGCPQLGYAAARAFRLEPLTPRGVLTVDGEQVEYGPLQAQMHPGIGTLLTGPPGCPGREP

[3] = target: T1, Sphingosine kinase 2 (Homo sapiens); settings: at 1 µM
[4] = target: Casein kinase II subunit alpha (Homo sapiens) (UniProt P68400); settings: at 0.1 µM
[5] = target: Casein kinase II subunit alpha (Homo sapiens) (UniProt P68400); settings: at 1 µM
[6] = target: T2, Inhibitor of nuclear factor kappa-B kinase subunit alpha (Homo sapiens) (UniProt O15111); settings: at 0.1 µM
T2 sequence (whole entry): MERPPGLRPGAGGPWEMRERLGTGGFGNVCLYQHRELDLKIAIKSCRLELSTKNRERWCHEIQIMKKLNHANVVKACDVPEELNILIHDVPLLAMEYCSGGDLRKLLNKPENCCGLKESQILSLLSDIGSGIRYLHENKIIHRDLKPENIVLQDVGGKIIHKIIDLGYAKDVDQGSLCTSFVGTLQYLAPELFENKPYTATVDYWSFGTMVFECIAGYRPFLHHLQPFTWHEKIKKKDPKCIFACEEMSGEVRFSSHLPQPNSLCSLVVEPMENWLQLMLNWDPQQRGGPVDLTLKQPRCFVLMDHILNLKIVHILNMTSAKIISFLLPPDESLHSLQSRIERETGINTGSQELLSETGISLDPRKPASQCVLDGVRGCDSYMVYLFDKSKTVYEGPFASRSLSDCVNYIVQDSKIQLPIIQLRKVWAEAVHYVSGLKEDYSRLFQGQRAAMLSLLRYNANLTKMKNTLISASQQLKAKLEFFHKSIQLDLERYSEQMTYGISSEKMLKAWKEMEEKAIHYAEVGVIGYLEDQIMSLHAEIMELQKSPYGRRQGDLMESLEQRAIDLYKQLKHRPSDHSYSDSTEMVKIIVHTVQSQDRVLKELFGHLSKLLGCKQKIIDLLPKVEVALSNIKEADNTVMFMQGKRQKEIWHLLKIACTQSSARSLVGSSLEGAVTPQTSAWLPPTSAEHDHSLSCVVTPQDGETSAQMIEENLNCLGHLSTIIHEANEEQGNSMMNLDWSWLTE

[7] = target: T2, Inhibitor of nuclear factor kappa-B kinase subunit alpha (Homo sapiens); settings: at 1 µM
[8] = target: T3, Inhibitor of nuclear factor kappa-B kinase subunit beta (Homo sapiens) (UniProt O14920); settings: at 0.1 µM
T3 sequence (whole entry): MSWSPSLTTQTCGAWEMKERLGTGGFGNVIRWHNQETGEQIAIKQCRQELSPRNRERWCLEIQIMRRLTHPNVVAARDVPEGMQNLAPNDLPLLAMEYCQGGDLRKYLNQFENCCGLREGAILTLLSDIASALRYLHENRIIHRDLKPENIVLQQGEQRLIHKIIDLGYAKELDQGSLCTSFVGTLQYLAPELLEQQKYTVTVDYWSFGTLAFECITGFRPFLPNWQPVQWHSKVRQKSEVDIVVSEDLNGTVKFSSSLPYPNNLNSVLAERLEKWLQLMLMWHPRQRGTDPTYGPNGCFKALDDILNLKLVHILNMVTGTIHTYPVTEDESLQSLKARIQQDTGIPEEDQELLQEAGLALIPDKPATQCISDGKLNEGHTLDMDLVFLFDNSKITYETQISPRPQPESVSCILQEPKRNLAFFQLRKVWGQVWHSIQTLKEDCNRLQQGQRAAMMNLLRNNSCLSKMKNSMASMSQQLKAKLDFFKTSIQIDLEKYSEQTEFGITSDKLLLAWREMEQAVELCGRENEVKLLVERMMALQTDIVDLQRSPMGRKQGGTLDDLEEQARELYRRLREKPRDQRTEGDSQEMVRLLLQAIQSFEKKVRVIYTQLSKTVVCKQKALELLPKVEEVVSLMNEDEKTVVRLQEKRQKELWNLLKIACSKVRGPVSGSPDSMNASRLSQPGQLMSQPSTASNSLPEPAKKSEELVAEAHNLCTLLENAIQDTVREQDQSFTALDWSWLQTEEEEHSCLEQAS

[9] = target: T3, Inhibitor of nuclear factor kappa-B kinase subunit beta (Homo sapiens); settings: at 1 µM
[10] = target: T4, Inhibitor of nuclear factor kappa-B kinase subunit epsilon (Homo sapiens) (UniProt Q14164); settings: at 0.1 µM
T4 sequence (whole entry): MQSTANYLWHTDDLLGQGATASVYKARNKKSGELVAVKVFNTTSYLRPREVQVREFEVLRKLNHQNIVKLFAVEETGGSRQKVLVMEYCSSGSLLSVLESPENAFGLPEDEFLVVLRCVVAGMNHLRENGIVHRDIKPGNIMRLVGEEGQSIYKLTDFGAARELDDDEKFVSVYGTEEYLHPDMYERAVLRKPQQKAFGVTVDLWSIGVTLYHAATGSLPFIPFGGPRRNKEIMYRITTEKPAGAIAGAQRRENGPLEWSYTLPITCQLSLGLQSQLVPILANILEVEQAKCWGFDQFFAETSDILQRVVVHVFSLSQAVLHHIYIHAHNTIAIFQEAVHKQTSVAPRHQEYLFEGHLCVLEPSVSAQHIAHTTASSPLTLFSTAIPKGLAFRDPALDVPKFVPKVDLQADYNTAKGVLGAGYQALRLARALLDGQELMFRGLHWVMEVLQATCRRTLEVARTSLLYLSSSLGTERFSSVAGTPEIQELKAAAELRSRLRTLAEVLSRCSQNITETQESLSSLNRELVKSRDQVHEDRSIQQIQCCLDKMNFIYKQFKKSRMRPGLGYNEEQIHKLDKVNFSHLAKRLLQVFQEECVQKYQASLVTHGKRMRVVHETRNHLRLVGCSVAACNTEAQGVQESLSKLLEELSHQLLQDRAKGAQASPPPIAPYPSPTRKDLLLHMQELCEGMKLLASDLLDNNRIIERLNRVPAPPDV

[11] = target: T4, Inhibitor of nuclear factor kappa-B kinase subunit epsilon (Homo sapiens); settings: at 1 µM
[12] = target: T5, Serine/threonine-protein kinase Nek1 (Homo sapiens) (UniProt Q96PY6); settings: at 0.1 µM
T5 sequence (whole entry): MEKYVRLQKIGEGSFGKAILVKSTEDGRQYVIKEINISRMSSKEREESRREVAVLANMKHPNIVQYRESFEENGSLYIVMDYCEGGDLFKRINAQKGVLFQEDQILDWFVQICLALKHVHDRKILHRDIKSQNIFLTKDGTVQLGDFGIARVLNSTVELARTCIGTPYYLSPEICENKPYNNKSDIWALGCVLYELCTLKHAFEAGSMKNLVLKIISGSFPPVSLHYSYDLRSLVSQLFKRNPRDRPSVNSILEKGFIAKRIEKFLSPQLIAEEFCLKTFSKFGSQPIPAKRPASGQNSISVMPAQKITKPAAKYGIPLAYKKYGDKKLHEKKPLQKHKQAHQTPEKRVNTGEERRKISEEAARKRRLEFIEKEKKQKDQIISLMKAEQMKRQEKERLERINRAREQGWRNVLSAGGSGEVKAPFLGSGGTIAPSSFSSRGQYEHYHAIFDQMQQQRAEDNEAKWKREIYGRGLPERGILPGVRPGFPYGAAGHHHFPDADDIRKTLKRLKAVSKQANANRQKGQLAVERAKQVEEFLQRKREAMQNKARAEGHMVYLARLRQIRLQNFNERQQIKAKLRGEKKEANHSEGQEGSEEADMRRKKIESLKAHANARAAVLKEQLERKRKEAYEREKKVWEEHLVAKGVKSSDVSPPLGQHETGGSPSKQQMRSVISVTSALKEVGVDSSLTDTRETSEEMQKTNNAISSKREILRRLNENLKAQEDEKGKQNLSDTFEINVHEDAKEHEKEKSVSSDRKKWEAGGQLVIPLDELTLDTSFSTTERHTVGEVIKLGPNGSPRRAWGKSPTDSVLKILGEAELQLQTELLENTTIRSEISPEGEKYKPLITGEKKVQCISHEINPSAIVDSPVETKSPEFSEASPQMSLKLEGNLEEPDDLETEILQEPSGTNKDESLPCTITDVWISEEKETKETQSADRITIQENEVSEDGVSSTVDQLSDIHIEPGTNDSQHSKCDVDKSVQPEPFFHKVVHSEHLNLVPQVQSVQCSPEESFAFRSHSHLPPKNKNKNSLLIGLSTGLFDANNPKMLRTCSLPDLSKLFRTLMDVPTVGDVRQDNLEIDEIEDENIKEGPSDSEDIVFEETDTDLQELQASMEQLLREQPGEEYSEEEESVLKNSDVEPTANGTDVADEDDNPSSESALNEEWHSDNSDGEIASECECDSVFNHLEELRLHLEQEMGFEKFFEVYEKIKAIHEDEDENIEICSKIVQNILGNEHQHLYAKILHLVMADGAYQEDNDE

[13] = target: T5, Serine/threonine-protein kinase Nek1 (Homo sapiens); settings: at 1 µM
[14] = target: T6, Serine/threonine-protein kinase Nek2 (Homo sapiens) (UniProt P51955); settings: at 0.1 µM
T6 sequence (whole entry): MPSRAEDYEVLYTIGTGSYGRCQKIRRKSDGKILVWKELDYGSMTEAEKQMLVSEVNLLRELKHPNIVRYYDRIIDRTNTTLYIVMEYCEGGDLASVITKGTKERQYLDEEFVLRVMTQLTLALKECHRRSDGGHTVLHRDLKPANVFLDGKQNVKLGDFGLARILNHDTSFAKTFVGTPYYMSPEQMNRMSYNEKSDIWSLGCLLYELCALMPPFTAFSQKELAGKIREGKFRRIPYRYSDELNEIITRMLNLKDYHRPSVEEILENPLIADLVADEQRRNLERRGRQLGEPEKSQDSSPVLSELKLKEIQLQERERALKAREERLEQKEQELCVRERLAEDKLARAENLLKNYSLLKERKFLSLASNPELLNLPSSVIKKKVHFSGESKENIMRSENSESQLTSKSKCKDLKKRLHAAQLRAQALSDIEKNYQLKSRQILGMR

[15] = target: T6, Serine/threonine-protein kinase Nek2 (Homo sapiens); settings: at 1 µM
[16] = target: Serine/threonine-protein kinase Nek6 (Homo sapiens) (UniProt Q9HC98); settings: at 0.1 µM
[17] = target: Serine/threonine-protein kinase Nek6 (Homo sapiens) (UniProt Q9HC98); settings: at 1 µM
[18] = target: Serine/threonine-protein kinase Nek7 (Homo sapiens) (UniProt Q8TDX7); settings: at 0.1 µM
[19] = target: Serine/threonine-protein kinase Nek7 (Homo sapiens) (UniProt Q8TDX7); settings: at 1 µM
[20] = target: T7, Serine/threonine-protein kinase Nek9 (Homo sapiens) (UniProt Q8TD19); settings: at 0.1 µM;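 note: reported value is the mean percent inhibition of NEK9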
T7 sequence (whole entry): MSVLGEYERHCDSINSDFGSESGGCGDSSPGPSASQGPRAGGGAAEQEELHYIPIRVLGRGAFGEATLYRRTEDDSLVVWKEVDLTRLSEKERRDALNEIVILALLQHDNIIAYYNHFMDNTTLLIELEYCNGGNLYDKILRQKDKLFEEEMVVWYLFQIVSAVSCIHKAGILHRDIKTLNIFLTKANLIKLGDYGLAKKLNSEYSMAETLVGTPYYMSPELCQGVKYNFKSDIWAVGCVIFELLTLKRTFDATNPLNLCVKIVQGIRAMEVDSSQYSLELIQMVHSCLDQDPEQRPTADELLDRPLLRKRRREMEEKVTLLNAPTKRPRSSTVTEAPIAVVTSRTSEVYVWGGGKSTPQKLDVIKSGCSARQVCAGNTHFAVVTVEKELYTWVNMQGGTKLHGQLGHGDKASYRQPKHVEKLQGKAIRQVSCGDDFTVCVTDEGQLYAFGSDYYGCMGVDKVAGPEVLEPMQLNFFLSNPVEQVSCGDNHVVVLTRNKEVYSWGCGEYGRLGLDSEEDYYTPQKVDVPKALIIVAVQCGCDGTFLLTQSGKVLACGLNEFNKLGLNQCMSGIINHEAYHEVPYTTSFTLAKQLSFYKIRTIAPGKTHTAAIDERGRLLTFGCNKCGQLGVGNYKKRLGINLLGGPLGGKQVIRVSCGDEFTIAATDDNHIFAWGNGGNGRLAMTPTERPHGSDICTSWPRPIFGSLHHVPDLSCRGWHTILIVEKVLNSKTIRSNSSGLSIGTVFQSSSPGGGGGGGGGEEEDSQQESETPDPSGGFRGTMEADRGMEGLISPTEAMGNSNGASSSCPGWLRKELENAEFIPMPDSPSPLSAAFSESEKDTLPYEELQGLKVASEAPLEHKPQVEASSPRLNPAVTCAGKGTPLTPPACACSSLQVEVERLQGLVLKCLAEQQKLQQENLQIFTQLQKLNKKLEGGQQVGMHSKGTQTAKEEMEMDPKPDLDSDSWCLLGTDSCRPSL

Chain of Serine/threonine-protein kinase Nek6 (Homo sapiens) (Q9HC98 whole entry): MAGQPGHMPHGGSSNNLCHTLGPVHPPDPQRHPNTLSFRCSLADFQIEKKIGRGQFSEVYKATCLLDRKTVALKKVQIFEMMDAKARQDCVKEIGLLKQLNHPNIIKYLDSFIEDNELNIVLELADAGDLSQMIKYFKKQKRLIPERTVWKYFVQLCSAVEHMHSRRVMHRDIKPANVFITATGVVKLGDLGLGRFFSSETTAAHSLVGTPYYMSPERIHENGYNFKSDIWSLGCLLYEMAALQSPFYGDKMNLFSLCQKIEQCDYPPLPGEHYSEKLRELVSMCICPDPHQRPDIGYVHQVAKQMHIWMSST
Chain of Serine/threonine-protein kinase Nek7 (Homo sapiens) (Q8TDX7 whole entry, looked up): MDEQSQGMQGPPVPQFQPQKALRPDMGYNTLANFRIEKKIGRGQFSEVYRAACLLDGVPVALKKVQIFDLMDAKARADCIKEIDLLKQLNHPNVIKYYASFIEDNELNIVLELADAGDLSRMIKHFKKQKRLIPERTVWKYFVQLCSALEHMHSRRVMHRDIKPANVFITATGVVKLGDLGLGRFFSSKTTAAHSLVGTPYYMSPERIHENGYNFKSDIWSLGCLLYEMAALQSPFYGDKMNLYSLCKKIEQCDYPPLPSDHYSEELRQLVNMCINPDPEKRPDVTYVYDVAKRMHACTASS
Chain of Casein kinase II subunit alpha (Homo sapiens) (P68400 whole entry, looked up): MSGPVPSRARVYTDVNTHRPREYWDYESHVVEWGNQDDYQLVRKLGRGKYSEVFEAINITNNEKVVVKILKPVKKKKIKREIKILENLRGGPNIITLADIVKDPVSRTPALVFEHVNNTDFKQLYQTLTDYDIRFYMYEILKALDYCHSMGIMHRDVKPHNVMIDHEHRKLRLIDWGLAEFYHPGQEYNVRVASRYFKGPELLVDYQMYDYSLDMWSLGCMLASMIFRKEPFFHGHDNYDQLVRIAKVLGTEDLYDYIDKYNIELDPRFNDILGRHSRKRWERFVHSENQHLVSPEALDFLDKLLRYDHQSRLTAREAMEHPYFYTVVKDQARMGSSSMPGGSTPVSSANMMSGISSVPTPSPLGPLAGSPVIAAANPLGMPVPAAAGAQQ
Chain of Sphingosine kinase 1 (Homo sapiens) (Q9NYA1 whole entry): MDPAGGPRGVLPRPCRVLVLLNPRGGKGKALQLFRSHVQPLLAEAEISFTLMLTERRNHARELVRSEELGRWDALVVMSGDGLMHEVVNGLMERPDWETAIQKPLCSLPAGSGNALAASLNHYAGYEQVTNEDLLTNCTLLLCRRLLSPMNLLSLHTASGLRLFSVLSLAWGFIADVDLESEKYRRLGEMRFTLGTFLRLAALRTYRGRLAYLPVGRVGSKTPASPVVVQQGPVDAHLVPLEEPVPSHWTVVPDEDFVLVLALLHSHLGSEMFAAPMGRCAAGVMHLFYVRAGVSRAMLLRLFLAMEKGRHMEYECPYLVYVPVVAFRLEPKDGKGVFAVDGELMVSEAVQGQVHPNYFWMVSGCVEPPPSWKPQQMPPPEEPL

SMILES	inhibition [1] [%]	inhibition [2] [%]	inhibition [3] [%]	inhibition [4] [%]	inhibition [5] [%]	inhibition [6] [%]	inhibition [7] [%]	inhibition [8] [%]	inhibition [9] [%]	inhibition [10] [%]	inhibition [11] [%]	inhibition [12] [%]	inhibition [13] [%]	inhibition [14] [%]	inhibition [15] [%]	inhibition [16] [%]	inhibition [17] [%]	inhibition [18] [%]	inhibition [19] [%]	inhibition [20] [%]
CN(C)c1ccc2c(c1)/C(=C/Nc1ccc(S(N)(=O)=O)cc1)C(=O)N2	-2.05	0.7	0.06	2.93	18	1.67	6.64	2.49	1.1	4.67	23.1	1.42	2.38	2.78	3.05	0.8	2.13	5.09	3.01	-1.19
CCc1ccc(Oc2nccc(-c3c(-c4ccc(F)cc4)ncn3C3CCNCC3)n2)cc1	11.5	1.25	0.72	3.17	4.14	-3.32	-1.04	3.54	4.07	8.2	6.86	2.27	1.69	4.75	2.36	2.41	0.8	2.65	5.98	-0.95
